From PubChem
CYP2C9 activ = increases human cytochrome P450 2C9 activity; activation factor at 5 µM; recombinant CYP2C9, luciferin-H conversion, luminescence; stronger effect = higher value; factor 1 = untreated enzyme, 0 = blocked; 96,000 compounds, 1.4% hits; P11712;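 active = activation factor of 2 or more for CYP2C9 at a 5 µM dose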;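 also: 0 = sulfaphenazole-blocked wells and 1 = vehicle-only wells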
Target sequence (P11712 whole entry, looked up): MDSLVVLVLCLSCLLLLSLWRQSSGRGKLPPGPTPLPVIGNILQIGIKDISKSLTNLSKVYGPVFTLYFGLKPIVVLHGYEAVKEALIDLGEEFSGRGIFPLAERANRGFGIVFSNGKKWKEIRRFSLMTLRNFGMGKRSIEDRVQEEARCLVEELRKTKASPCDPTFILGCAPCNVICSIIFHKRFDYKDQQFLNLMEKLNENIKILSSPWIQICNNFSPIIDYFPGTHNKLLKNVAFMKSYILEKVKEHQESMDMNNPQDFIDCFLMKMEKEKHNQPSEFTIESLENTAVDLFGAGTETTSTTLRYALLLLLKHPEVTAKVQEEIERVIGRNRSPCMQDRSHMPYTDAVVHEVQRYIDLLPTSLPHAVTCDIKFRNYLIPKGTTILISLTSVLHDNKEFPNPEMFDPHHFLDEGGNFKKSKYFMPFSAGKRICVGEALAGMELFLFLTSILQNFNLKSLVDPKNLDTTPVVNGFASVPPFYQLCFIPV
PostGolgi yeast = growth inhibition of a yeast mutant, post-Golgi transport screen; post-Golgi transport phenotypic cell assay; inhibition, % at 10 µM; 98,000 compounds, 0.9% hits;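 also: yeast cells grown in 1536-well plates; yeast grown about 18 h at 30C before absorbance read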
CYP2C19 act = activators of human cytochrome P450 2C19. P33261. recombinant CYP2C19, luciferin-H EGE luminescence; stronger effect = higher value; 0 = fully inhibited enzyme, 1 = untreated enzyme. activation factor at 5 µM. 96,000 tested, under 10 active. AID 1025;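 active = activation factor of at least 2 at 5 µM in the primary screen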;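 also: 0 = wells with 2.5 mM tranylcypromine and 1 = vehicle-only wells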
CYP2C19 inh = human CYP2C19 inhibition. CYP2C19 Supersomes, luciferin-H EGE luminescence, 30 min. 96,000 compounds, 21% hits. inhibition, % at 5 µM. P33261. AID 778;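 active = CYP2C19 inhibition above a set limit at 5 µM in the primary screen, cut at about 50% in these data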;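 also: plate controls were negative control wells for no effect and 2.5 mM tranylcypromine positive control for full effect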
CYP2C9 inhib = blocks human cytochrome P450 2C9; P11712; CYP2C9 Supersomes, luciferin-H conversion, luminescence; inhibition, % at 5 µM; 96,000 compounds, 20% hits; AID 777;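 active = blocking of liver enzyme CYP2C9 beyond about 50% at 5 µM, limit read from the data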
PostGolgi ctrl = inhibits growth of the yeast control strain; 98,000 compounds, 5% hits; AID 738; efflux-deficient yeast background strain, growth absorbance A615, 16 h; inhibition, % at 10 µM
Active calls of the source: *; . = no result given. This is a sample that favours compounds with a hit; in the whole collection about 32% have one here. Rule as the data show it, unless noted: active = inhibition above about 30%; inactive = the rest.

SMILES | CYP2C9 activ | PostGolgi yeast | CYP2C19 act | CYP2C19 inh | CYP2C9 inhib | PostGolgi ctrl
CC(C)c1ccc(C2C3=C(CC(C)(C)CC3=O)NC3=C2C(=O)c2ccccc23)cc1 (stereo not given) | 0.7 | -4.0 | 0.9 | 11.9 | 25.1 | 26.9
CC(C)c1nnc(NC(=O)CCC(=O)NCc2ccco2)s1 | 1.1 | 0.2 | 1.2 | -16.4 | -6.4 | 2.9
Cc1cc(C)c2c(=O)[nH]c(SCC(=O)Nc3ccc(N(C)C)cc3)nc2n1 | 0.4 | 0.0 | 0.6 | 41.8 | 58.3* | 0.8
O=C(N/N=C/c1cccs1)C1COc2ccccc2O1 (stereo not given) | 0.6 | 0.7 | 0.2 | 82.3* | 44.7 | -7.1
O=C(CSc1ncnc2c1oc1ccccc12)N1CCCc2ccccc21 | 0.7 | 0.0 | 0.8 | 23.7 | 34.8 | 44.2*
CCOc1ccccc1C(=O)Nc1cc(Cl)ccc1O | 1.3 | 9.3 | 1.1 | -9.4 | -26.8 | 86.9*
COCCCn1c(Cc2ccccc2)nnc1SCC(=O)N1CCCCC1 | 0.6 | 22.7 | 0.9 | 14.4 | 38.5 | -4.1
CCCCCCC1CCC(c2nc(-c3ccncc3)no2)CC1 (stereo not given) | 0.4 | 1.4 | 0.1 | 88.8* | 62.6* | 6.8
Cc1ccccc1C(=O)Nc1ccc2c(c1)OCO2 | 0.6 | 17.1 | 0.2 | 84.0* | 37.5 | 2.6
O=C(CSc1c[nH]c2ccccc12)N1CCCc2ccccc21 | 0.6 | 5.1 | 0.5 | 49.5 | 43.9 | 31.4*
Clc1ccc(OCc2nn3c(-c4ccncc4)nnc3s2)cc1 | 0.3 | 5.3 | 0.1 | 91.9* | 69.2* | 24.0
COc1ccc2nc(NC(=O)C3COc4ccccc4O3)sc2c1 (stereo not given) | 0.5 | 4.2 | 0.4 | 56.7* | 45.1 | 35.6*
O=C1CN(C(=O)COC(=O)c2cccc(S(=O)(=O)NCc3ccccc3)c2)c2ccccc2N1 | 0.3 | 3.5 | 0.6 | 43.6 | 68.0* | 8.9
O=c1[nH]c2cc3c(cc2cc1C(c1nnnn1CC1CCCO1)N1CCCCCC1)OCCO3 (stereo not given) | 0.2 | 3.4 | 0.9 | 6.9 | 78.7* | 9.5
Cc1cccc(C)c1NC(=O)CSc1nnnn1C | 1.2 | 4.1 | 1.1 | -13.3 | -16.1 | 1.8
CC(C)(C)c1ccc(S(=O)(=O)NCC(=O)Nc2ccc(-c3nc4ccccc4s3)cc2)cc1 | 0.8 | -3.7 | 0.8 | 15.7 | 15.6 | -4.3
CCN(CC)S(=O)(=O)c1ccc(C(=O)Nc2ccc3c(c2)OCCO3)cc1 | 0.8 | -4.5 | 0.8 | 15.2 | 23.7 | -4.1
NC(=O)CSc1nnc(-c2ccc(S(=O)(=O)N3CCOCC3)cc2)n1CC1CCCO1 (stereo not given) | 1 | 8.0 | 1 | 0.3 | 4.6 | -5.8
Cc1ccc(-c2csc(NC(=O)CSc3ncn(-c4ccccc4)n3)n2)cc1 | 0.3 | -5.2 | 0.4 | 63.5* | 66.6* | -3.4
CN(Cc1cnn(C)c1)C(=O)c1cc2ccccc2oc1=O | 1.1 | -7.4 | 0.9 | 14.8 | -11.1 | 6.0
O=C1CCC(=O)N1c1ccc(CSc2nc3ccccc3[nH]2)cc1 | 0.4 | 3.1 | 0.4 | 64.4* | 62.0* | 14.0
Cc1ccc(C2C(C#N)=C(N)Oc3c2oc(CO)cc3=O)o1 (stereo not given) | 1 | . | 1.1 | -13.2 | -3.1 | .
CCOC(=O)C1=C(N)OC2=C(C(=O)CC(C)(C)C2)C1c1cccnc1 (stereo not given) | 0.3 | 7.2 | 0.2 | 75.5* | 71.2* | 7.0
CC(=O)N(CCC(Cc1ccccc1)c1ccc2c(c1)OCO2)Cc1ccc(Cl)cc1 (stereo not given) | 0.2 | -3.4 | 0.2 | 75.5* | 75.2* | 36.4*
CCC1CCCCN1Cc1cc(OC)c(O)c([N+](=O)[O-])c1 (stereo not given) | 1.1 | -1.4 | 1.1 | -9.5 | -6.7 | 16.7
SMILES | CYP2C9 activ | PostGolgi yeast | CYP2C19 act | CYP2C19 inh | CYP2C9 inhib | PostGolgi ctrl
O=C1CC(SCc2nc3ccccc3[nH]2)C(=O)N1c1ccc(F)cc1 (stereo not given) | 1 | 0.0 | 0.8 | 23.3 | 0.1 | 6.9
Cc1c(C(=O)OCc2ccccc2)nnn1-c1nonc1N | 0.6 | 9.0 | 0 | 99.3* | 38.4 | 6.9
C=CCn1c(C)cc(C(=O)COc2nncc3ccccc23)c1C | 2* | -17.0 | 0.4 | 61.1* | -103.0 | -6.3
Cc1nc(NC(=S)NC(=O)c2cccs2)sc1C(=O)N(C)C | 0.7 | -1.6 | 0.8 | 19.4 | 30.2 | 4.4
C#CCSc1nnc(CSc2nc3ccccc3s2)n1-c1ccccc1 | 0 | 2.3 | 0.1 | 85.4* | 99.2* | 22.9
COc1ccc(NC(=O)CSc2nc(N)c3cc4c(nc3n2)CCCC4)c(OC)c1 | 0.2 | -1.6 | 0.8 | 22.0 | 80.8* | 11.6
Cc1ccc(CNC(=O)Cn2c(=O)oc3ccccc32)o1 | 1 | 0.7 | 0.8 | 23.5 | 0.5 | 39.9*
CC(NC(=O)CSc1nnc(COc2ccccc2)o1)c1ccccc1 (stereo not given) | 0.5 | -1.1 | 0.2 | 81.9* | 46.4 | 1.6
O=C(NCCc1c[nH]c2ccccc12)C1CCN(c2nnc(N3CCCC3=O)s2)CC1 | 0.8 | -5.0 | 0.5 | 47.0 | 23.8 | 6.5
